About 83,000 compounds went through this panel and 20% of them were active in at least one assay; those are over-represented in the sample as a whole.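 In brief: 96-well plates, 48 h treatment, single concentration, percent growth endpoint.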 Unmarked numbers belong to inactive results. Calls of active or inactive are those of the source. *1 amine or outer side, *2 acyl side, *3 side chain or, on linkers, in order; H or OH if unused. Where a SMILES comes first, the peptide text is derived from it. [ ]: non-standard residue; d: D form. The star is where a group is joined. X5 = CCC(=O)CC1CC(C)CC(C(=O)[*:2])N1[*:1]; X4 = CCCCCCCCC(C)C(=O)*; Aib = CC(C)(N)C(=O)O; X6 = CC(CN(C)CCO)N*
What follows are molecules tested on UO-31 renal (assay: NCI-60 one-dose screen, 48 h (100 = growth as untreated, 0 = no growth, -100 = all killed)). Details: 10 µM unless noted.
Protocol: Growth inhibition of the UO-31 human tumor cell line is measured as a screen for anti-cancer activity. Cells are grown in 96 well plates and exposed to the test compound for 48 hours. Compounds are tested at a single concentration, which is 10^-5 M for most compounds. The reported endpoint is percent growth (GI% or GIPRCNT), where numbers from 0 - 100% represent growth inhibition, and numbers from -100% - 0 represent cell death. For example, a value of 40 represents 60% growth inhibition. A value of 0 means no net growth occurred over the course of the experiment. A value of -40 indicates 40% of cells at the beginning of the experiment died by the end of the experiment. A value of -100 means all cells are dead at the end of the experiment.
NCI-60 Human Tumor Cell Lines Screen was performed using the standard one-dose NCI protocol, which is described in more detail at https://dtp.cancer.gov/discovery_development/nci-60/default.htm.
Compounds with GIPRCNT values below 10 were considered active. Activity score was based on GIPRCNT using the following formula: […]
Score is 0 for GIPRCNT values of 100 or above, 50 for GIPRCNT values of 0, and 100 for GIPRCNT values of -100.

| SMILES | growth |
| --- | --- |
| O=[N+]([O-])c1ccc([I+]c2ccccc2)cc1 | 46.9% |
| O=C1C=CC(=O)N1c1cccc2c1CCCC2 | 87.9% |
| O=Nc1ccc2ccccc2c1O | 79.8% |
| O=C1C=CC(=O)N1C1CCCCCCCCCCC1 | 60.4% |
| Oc1ccc2ccccc2c1N=Nc1ccccn1 | 33.1% |
| CN(C)CCN(C)CC(C)(C)C(=O)/C=C/c1ccc(Cl)c(Cl)c1 | -100% [100 µM] (active) |
| O=C(Cc1ccccc1)C(F)(F)F | 93.7% |
| O=C(c1ccccc1)c1ccc(O)c2ncccc12 | 7.3% (active) |
| CCOc1ccc(C(C[N+](=O)[O-])Sc2ccccc2N)cc1 (stereo not given) | -62.9% (active) |
| CCCCCCN(CCCCCC)CCCNc1nccc2ccccc12 | 15.2% |
| O=C1C=CC(=O)N1c1ccc(O)cc1 | 98.5% |
| CCCCCC/C=C1\CCC(CN2CCCC2)C1=O (stereo not given) | 90.4% |
| CC(C)(C)c1ccc(O)c(Br)c1 | 86.5% |
| CC[n+]1ccc(Nc2ccc(NC(=O)c3ccc(Nc4cc[n+](CC)c5ccc([N+](=O)[O-])cc45)cc3)cc2)cc1 | 91.4% |
| Cc1ccc(NC2=CC(=O)C(=O)c3ccccc32)cc1 | -18.4% (active) |
| C1=C(c2ccccc2)c2ccccc2C1 | 68.8% |
| Cc1cc(=O)oc2cc(O)cc(O)c12 | 83.5% |
| O=[n+]1c2ccccc2n([O-])c2cc(Cl)ccc21 | 55.7% |
| CCCCCCCCCCCC[N+]1(CCCCCCCCCCCC)CCCC(C)C1 (stereo not given) | -100% (active) |
| CN(Cc1ccccc1)c1ccc(SC#N)cc1 | 37.7% |

| SMILES | growth |
| --- | --- |
| CCCN(CCC)C(=O)c1ccc(C)cc1 | 94.1% |
| O=C(Nc1ccc(Cl)c(Cl)c1)OCc1ccco1 | 36.1% |
| CC(C)=C1C=C2CC[C@@H]3[C@](C)(CCC[C@@]3(C)C(=O)O)[C@H]2CC1 | 88.9% |
| CN1CCC(c2ccccc2)(c2ccccc2)C(=O)C1 | 68.9% |
| COc1cc(-c2ccc(-[n+]3nc(-c4ccc([N+](=O)[O-])cc4)nn3-c3ccc([N+](=O)[O-])cc3)c(OC)c2)ccc1-[n+]1nc(-c2ccc([N+](=O)[O-])cc2)nn1-c1ccc([N+](=O)[O-])cc1 | 6.95% (active) |
| C/C(=N/NC(N)=S)c1ccc(C)cc1 | 68.1% |
| CCCCCCCCCCCCCCCCCC[S+](C)CC (stereo not given) | 59.6% |
| Oc1c(Cl)cc(Cl)cc1C(c1cc(Cl)cc(Cl)c1O)C(Cl)(Cl)Cl | -21.4% (active) |
| NNc1ccc(Cl)cc1Cl | 29.2% |
| CCCCCCCCC(C)C(=O)N1CCCC1C(=O)N1C(CC(=O)CC)CC(C)CC1C(=O)NC(C)C(=O)NC(C)(C)C(=O)NC(C)(C)C(=O)NC(C(=O)NC(C)C(=O)NC(C)(C)C(=O)NC(C)(C)C(=O)NC(C)CN(C)CCO)C(C)CC (stereo not given) (X4-P[X5]A[Aib][Aib]IA[Aib][Aib]-X6; configuration not given here) | -48.1% (active) |
| Nc1cc(-c2ccccc2)ccc1O | 93.4% |
| COC(=O)c1nc(=S)[nH]c(C(=O)OC)c1C(=O)c1ccc(Cl)c(Cl)c1 | 87% |
| CC1(C)N=c2cc3c(cc2N1c1ccc(Cl)cc1)=Nc1ccccc1N3c1ccc(Cl)cc1 | -37.1% (active) |
| COc1ccc2nc3cc([N+](=O)[O-])ccc3c(NNc3ccccc3)c2c1 | 91.4% |
| CCN1CCCC(Nc2cc(C)nc(/N=C(/N)Nc3ccc(Cl)c(Cl)c3)n2)C1 (stereo not given) | -81.4% (active) |
| CC(=O)Nc1ccc(C(=O)CCl)cc1 | 54.2% |
| Cc1ccc2c(c1)sc(-c1ccc(N(C)C)cc1)[n+]2C | 65.1% |
| N#CCc1cccc2ccccc12 | 92% |
| Cc1ccccc1N=C(N)Nc1ccccc1C (tested in a mixture with another compound) | 71.1% |
| CC(C)c1ccc(Nc2n[nH]c(=S)s2)cc1 | 83.7% |
